Experiment in all cases: DAPPL (digital affinity profiling via proximity ligation, sequencing); 10 mM Tris-HCl pH 7.5, 50 mM NaCl, 1 mM DTT, 4% glycerol, room temperature, 30 min; GST-TFs on glutathione beads, 16-mer random dsDNA library, 0.1% formaldehyde crosslink after washing; high values mean tight binding
Assay [1] deals with T1, FLI1 (Homo sapiens, UniProt Q01543 1-452).
T1 sequence: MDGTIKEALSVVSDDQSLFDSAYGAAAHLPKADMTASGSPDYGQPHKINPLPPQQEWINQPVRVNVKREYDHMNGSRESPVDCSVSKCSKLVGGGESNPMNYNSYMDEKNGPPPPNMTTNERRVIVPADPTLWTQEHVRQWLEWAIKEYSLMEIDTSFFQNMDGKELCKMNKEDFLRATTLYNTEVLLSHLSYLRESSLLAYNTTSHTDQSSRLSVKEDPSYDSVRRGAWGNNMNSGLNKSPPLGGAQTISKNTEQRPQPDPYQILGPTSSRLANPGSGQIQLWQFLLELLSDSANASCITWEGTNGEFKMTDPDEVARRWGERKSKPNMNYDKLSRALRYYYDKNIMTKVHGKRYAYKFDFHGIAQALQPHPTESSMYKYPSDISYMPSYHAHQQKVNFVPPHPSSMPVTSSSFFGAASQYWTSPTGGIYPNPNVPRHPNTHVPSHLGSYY
As to conditions: protein: recombinant; tags: N-terminal GST; dsDNA, one strand shown. In a few lines:
(§1)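 Human transcription factors were made in yeast as GST fusions, captured on glutathione beads and barcoded with DNA. With a tag-only sample included, the pool was incubated with 200 nmole of a random double-stranded 16-mer DNA library in Tris/NaCl/DTT/glycerol buffer at room temperature for 30 min, then crosslinked with 0.1% formaldehyde after washing, ligated by proximity, amplified and sequenced. For binding signal, each hexamer's read frequency for a factor is divided by its frequency for the tag-only sample.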

Assay [2] has as its target T2, ELK1 (Homo sapiens, UniProt P19419 1-428).
T2 sequence: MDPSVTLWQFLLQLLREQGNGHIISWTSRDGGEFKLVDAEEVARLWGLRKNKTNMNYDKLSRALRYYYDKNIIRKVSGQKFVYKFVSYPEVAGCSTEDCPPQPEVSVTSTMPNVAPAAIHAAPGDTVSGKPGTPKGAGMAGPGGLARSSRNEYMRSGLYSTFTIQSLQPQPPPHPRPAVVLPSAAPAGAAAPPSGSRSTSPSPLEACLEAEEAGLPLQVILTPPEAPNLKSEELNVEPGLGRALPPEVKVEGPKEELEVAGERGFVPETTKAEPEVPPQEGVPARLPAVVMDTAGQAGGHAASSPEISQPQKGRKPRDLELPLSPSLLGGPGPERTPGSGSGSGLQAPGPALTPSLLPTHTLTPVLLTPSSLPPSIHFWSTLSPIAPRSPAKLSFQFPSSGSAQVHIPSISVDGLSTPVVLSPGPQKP
The following applies: protein: recombinant; tags: N-terminal GST; dsDNA, one strand shown. A digest of the protocol:
as §1

Assay [3] concerns the target T3, GABPA (Homo sapiens, UniProt Q06546 1-454).
T3 sequence: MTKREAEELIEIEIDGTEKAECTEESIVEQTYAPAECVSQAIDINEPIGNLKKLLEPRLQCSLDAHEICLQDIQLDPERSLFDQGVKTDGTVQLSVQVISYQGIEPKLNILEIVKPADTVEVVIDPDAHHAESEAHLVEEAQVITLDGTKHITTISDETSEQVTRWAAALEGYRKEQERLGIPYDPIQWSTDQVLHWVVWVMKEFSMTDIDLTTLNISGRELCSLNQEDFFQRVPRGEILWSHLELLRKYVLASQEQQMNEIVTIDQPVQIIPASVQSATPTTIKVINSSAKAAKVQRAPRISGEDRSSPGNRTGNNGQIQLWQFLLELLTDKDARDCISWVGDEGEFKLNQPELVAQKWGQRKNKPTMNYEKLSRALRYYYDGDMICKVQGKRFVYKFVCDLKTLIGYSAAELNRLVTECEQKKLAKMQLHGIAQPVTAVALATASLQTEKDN
As to conditions: protein: recombinant; tags: N-terminal GST; dsDNA, one strand shown. In a few lines: as §1

Assay [4] addresses T4, ERG (Homo sapiens, UniProt P11308 1-479).
T4 sequence: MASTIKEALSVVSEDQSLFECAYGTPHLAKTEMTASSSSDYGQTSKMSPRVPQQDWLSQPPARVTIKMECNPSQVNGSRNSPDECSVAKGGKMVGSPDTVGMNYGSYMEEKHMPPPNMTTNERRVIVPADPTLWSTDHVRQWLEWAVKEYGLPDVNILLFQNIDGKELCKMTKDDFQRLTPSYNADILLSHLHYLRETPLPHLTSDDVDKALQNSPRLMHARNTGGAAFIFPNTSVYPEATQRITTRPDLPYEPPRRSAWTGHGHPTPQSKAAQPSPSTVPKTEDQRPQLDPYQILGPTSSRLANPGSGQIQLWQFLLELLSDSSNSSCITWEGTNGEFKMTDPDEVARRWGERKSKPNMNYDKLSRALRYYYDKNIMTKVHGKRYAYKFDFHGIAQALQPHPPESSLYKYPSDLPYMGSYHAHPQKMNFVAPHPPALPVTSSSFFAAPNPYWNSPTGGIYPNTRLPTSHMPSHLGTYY
As to conditions: protein: recombinant; tags: N-terminal GST; dsDNA, one strand shown. A digest of the protocol: as §1

Assay [5] addresses ELF1 (Homo sapiens, UniProt P32519 1-619). The following applies: protein: recombinant; tags: N-terminal GST; dsDNA, one strand shown. In a few lines:
as §1

Assay [6] concerns the target T5, EHF (Homo sapiens, UniProt Q9NZC4 1-300).
T5 sequence: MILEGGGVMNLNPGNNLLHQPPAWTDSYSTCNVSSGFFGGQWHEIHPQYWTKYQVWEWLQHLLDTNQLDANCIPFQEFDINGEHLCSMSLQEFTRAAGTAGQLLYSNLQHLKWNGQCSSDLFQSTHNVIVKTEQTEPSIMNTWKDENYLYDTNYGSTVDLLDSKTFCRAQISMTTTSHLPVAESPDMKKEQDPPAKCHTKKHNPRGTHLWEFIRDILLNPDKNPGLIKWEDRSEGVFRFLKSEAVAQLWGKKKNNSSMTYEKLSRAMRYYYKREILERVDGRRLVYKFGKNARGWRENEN
As to conditions: protein: recombinant; tags: N-terminal GST; dsDNA, one strand shown. A digest of the protocol:
as §1

Assay [7] addresses SPI1 (Homo sapiens, UniProt P17947 1-270). The following applies: protein: recombinant; tags: N-terminal GST; dsDNA, one strand shown. A digest of the protocol:
as §1

The target in assay [8] is SPIB (Homo sapiens, UniProt Q01892 1-262). As to conditions: protein: recombinant; tags: N-terminal GST; dsDNA, one strand shown. In a few lines:
as §1

In assay [9] the target is T6, ELK3 (Homo sapiens, UniProt P41970 1-407).
T6 sequence: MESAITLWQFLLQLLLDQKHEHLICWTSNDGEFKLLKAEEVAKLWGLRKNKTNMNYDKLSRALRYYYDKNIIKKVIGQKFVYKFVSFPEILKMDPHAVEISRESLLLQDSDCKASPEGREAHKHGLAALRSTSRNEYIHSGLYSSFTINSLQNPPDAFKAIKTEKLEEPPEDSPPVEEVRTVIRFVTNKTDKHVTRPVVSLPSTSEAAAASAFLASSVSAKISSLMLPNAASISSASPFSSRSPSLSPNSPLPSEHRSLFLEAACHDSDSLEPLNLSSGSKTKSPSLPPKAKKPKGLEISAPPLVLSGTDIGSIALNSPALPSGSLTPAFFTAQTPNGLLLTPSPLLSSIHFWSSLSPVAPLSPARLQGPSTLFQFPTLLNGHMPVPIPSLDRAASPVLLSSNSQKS
The following applies: protein: recombinant; tags: N-terminal GST; dsDNA, one strand shown. In a few lines: as §1

Assay [10] deals with T7, FEV (Homo sapiens, UniProt Q99581 1-238).
T7 sequence: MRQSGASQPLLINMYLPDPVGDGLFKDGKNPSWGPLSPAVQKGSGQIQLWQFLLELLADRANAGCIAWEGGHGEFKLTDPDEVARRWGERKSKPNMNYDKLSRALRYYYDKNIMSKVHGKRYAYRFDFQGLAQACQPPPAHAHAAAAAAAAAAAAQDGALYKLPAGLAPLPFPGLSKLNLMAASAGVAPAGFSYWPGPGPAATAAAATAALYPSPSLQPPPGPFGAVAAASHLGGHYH
As to conditions: protein: recombinant; tags: N-terminal GST; dsDNA, one strand shown. In a few lines:
as §1

Assay [11] has as its target ETV5 (Homo sapiens, UniProt P41161 1-510). As to conditions: protein: recombinant; tags: N-terminal GST; dsDNA, one strand shown. A digest of the protocol:
as §1

The target in assay [12] is HSF1 (Homo sapiens, UniProt Q00613 1-529). The following applies: protein: recombinant; tags: N-terminal GST; chain copies: 3; dsDNA, one strand shown. A digest of the protocol: as §1
Assay [13] has as its target T8, SPIC (Homo sapiens, UniProt Q8N5J4 1-248).
T8 sequence: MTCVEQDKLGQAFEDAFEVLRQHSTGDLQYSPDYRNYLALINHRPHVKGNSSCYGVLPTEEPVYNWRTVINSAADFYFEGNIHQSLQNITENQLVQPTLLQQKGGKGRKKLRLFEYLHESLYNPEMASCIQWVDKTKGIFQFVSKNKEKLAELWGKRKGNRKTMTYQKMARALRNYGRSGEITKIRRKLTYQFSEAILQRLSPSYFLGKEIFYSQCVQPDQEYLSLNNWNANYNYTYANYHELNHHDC
The following applies: protein: recombinant; tags: N-terminal GST; dsDNA, one strand shown. A digest of the protocol:
as §1

For assay [14], the target named is ELF4 (Homo sapiens, UniProt Q99607 1-663). As to conditions: protein: recombinant; tags: N-terminal GST; dsDNA, one strand shown. In a few lines: as §1
Assay [15] has as its target T9, ELK4 (Homo sapiens, UniProt P28324-2 1-405).
T9 sequence: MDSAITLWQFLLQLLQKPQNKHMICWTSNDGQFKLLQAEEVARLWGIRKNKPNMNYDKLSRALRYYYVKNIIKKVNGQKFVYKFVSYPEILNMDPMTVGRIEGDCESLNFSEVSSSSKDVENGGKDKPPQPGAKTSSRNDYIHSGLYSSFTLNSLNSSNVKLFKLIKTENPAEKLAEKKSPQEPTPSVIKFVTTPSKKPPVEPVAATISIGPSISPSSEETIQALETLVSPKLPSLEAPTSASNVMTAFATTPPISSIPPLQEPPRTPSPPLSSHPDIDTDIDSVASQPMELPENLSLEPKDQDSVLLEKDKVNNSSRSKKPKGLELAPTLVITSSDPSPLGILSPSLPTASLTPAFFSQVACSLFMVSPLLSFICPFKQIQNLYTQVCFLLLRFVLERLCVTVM
As to conditions: protein: recombinant; tags: N-terminal GST; dsDNA, one strand shown. In a few lines:
as §1

Assay [16] concerns the target T10, ETV2 (Homo sapiens, UniProt O00321 1-342).
T10 sequence: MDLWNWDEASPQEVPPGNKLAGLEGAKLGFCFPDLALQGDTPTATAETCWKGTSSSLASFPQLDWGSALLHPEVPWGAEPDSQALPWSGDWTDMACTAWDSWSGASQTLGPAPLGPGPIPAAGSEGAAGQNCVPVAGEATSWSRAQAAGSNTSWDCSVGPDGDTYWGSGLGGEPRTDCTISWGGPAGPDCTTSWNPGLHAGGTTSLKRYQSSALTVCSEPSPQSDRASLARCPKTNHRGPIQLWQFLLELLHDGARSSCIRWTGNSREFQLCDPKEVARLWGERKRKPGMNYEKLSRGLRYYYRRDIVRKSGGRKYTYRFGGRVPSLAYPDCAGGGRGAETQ
The following applies: protein: recombinant; tags: N-terminal GST; dsDNA, one strand shown. In a few lines:
as §1

Assay [17] has as its target T11, ELF3 (Homo sapiens, UniProt P78545 1-371).
T11 sequence: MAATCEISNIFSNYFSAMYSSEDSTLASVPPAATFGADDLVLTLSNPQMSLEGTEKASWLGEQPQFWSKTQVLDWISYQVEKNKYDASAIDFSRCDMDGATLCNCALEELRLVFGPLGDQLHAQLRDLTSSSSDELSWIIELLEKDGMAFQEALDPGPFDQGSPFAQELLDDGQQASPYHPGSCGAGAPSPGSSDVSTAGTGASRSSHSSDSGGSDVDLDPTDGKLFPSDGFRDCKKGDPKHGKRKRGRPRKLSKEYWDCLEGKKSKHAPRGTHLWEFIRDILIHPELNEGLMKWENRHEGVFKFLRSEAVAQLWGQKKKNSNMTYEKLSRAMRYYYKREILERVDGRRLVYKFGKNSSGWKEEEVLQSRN
The following applies: protein: recombinant; tags: N-terminal GST; dsDNA, one strand shown. In a few lines: as §1

Assay [18] addresses ETV1 (Homo sapiens, UniProt P50549 1-477). As to conditions: protein: recombinant; tags: N-terminal GST; dsDNA, one strand shown. A digest of the protocol:
as §1

SPIB, sequence (Q01892 whole entry): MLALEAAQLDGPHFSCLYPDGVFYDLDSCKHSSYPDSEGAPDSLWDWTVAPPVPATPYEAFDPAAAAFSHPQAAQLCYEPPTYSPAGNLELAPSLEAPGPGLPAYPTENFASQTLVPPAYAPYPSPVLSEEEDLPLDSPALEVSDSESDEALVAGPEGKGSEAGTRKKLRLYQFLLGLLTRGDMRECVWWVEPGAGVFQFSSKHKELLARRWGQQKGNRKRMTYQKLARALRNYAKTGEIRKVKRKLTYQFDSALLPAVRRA
ETV5, sequence (P41161 whole entry): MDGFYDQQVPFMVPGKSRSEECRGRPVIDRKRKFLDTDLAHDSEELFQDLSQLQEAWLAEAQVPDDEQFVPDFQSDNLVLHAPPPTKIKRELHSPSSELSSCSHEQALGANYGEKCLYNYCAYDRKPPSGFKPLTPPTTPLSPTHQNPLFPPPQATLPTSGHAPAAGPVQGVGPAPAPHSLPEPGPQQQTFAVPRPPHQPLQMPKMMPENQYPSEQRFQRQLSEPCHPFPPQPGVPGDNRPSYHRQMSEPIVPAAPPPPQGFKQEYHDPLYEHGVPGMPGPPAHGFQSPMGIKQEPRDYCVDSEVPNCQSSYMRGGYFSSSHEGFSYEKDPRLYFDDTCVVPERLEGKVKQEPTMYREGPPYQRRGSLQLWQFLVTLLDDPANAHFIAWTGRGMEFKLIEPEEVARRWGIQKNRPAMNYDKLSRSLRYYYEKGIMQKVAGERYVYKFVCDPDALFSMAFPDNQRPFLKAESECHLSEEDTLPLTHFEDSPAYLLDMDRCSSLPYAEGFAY
ELF4, sequence (Q99607 whole entry): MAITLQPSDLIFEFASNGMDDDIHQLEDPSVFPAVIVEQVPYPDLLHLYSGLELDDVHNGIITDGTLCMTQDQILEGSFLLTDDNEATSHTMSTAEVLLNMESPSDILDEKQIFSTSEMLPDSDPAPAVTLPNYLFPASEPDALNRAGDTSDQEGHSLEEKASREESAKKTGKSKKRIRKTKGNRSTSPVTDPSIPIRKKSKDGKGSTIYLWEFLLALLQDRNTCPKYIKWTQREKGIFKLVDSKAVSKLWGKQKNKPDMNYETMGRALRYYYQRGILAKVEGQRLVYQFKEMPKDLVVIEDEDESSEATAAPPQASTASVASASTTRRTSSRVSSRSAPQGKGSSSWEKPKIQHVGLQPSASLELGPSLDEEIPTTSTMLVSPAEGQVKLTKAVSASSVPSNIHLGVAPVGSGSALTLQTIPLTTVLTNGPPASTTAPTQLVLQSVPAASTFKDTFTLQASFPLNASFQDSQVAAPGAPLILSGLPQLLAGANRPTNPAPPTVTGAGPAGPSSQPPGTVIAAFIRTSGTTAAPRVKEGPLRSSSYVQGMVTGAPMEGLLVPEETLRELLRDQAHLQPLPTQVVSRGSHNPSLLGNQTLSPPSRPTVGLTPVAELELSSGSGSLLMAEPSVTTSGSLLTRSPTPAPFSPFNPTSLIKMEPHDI
ETV1, sequence (P50549 whole entry): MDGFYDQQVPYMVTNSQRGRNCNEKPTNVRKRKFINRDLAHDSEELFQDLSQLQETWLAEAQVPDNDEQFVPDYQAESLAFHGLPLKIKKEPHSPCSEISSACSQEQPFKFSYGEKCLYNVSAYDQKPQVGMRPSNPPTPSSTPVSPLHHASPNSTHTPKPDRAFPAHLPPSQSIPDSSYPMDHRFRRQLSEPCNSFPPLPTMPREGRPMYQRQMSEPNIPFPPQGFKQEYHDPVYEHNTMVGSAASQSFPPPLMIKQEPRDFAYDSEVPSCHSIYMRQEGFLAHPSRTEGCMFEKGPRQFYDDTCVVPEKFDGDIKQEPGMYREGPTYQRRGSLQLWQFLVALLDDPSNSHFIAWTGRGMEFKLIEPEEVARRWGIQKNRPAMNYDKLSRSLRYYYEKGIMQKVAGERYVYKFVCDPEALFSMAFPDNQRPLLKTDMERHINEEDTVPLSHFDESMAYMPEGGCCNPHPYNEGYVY
ELF1, sequence (P32519 whole entry): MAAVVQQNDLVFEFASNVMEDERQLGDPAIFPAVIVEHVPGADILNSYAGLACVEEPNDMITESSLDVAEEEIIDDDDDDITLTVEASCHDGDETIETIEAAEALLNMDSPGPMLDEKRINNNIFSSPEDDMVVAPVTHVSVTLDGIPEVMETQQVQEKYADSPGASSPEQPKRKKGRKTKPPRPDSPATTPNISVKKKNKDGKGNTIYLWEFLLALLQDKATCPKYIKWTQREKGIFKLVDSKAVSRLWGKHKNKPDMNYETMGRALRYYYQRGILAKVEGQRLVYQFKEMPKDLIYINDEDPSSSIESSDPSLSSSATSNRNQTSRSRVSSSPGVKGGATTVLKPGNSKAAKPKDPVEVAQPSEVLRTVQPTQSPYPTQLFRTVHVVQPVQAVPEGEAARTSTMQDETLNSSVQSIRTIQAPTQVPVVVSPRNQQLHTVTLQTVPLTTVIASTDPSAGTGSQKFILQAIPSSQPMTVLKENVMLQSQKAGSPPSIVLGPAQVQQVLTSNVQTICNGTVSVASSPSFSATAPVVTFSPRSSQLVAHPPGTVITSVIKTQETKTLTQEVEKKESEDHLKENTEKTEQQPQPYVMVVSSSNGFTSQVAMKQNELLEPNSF
HSF1, sequence (Q00613 whole entry): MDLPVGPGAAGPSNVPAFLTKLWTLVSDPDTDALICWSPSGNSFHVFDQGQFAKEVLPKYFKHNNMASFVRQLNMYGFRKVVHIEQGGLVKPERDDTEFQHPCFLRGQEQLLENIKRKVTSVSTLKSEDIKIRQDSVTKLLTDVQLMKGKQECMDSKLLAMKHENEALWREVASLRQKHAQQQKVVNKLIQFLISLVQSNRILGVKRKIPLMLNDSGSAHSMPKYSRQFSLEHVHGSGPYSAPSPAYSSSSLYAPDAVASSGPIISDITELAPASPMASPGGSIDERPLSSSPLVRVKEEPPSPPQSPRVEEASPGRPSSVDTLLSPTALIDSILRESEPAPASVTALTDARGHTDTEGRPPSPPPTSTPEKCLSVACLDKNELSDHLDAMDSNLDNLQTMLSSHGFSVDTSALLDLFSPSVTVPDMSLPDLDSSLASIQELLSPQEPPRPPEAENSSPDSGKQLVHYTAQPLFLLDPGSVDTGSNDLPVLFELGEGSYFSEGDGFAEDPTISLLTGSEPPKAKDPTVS

As for ACGTAC, the binding signal was 1.24 fold enrichment (6-mer frequency, TF over GST control) in [1]; 1.16 fold enrichment (6-mer frequency, TF over GST control) in assay [2]; 1.13 fold enrichment (6-mer frequency, TF over GST control) in assay [3]; 1.08 fold enrichment (6-mer frequency, TF over GST control) in assay [4]; 1.16 fold enrichment (6-mer frequency, TF over GST control) in assay [5]; 1.15 fold enrichment (6-mer frequency, TF over GST control) in [6]. Besides, the binding signal in assay [7] was 1.18 fold enrichment (6-mer frequency, TF over GST control); in assay [8], 1.11 fold enrichment (6-mer frequency, TF over GST control); in [9] it was 1.19 fold enrichment (6-mer frequency, TF over GST control); in assay [10], 1.17 fold enrichment (6-mer frequency, TF over GST control); in assay [11] it was 1.21 fold enrichment (6-mer frequency, TF over GST control); in [12], 1.04 fold enrichment (6-mer frequency, TF over GST control). Moreover, the binding signal is 1.18 fold enrichment (6-mer frequency, TF over GST control) in [13]; 1.23 fold enrichment (6-mer frequency, TF over GST control) in [14]; 1.24 fold enrichment (6-mer frequency, TF over GST control) in [15]; 1.32 fold enrichment (6-mer frequency, TF over GST control) in [16]; 1.25 fold enrichment (6-mer frequency, TF over GST control) in assay [17]; 1.18 fold enrichment (6-mer frequency, TF over GST control) in assay [18].

Source of the values: paper PMC7862700, “An all-to-all approach to the identification of sequence-specific readers for epigenetic DNA modifications on cytosine”.
